Results on 85 molecules are retold here after PubChem BioAssay AID1259418 (Broad Institute, 2018).

Among all 3,400 compounds or so, about 840 (25%) were called active. Not shown: some 11% with an inconclusive outcome.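 How the source made its calls: active means fitted half-maximal concentration of signal decrease at or below twice the sample's top tested concentration; inconclusive means flat curve between -70 and -30 percent, or poor fit; inactive means flat within 30 percent, signal rise, or potency above limit.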 Only a sample is shown. Measured potencies and affinities stand elsewhere.

The assay is described as follows: inhibitors of Toxoplasma growth in IFN-γ-primed HeLa – cell-based, ME49Luc, luciferase, 72 h, dose response (AID 1259418). Particulars: T. gondii ME49Luc in IFN-y HeLa, stronger effect = lower value, -100% = high-dose IFN-γ control wells; at 19.5 µM unless noted.
Regarding `COC[C@H]1CN(C)C[C@]12CCN(C(=O)c1cc3ccccc3s1)C2`, the max activity was 13.1% (inactive). Take `COc1ccccc1-c1nc(C)c(-c2ccc(SCC(=O)OCc3ccccc3)nn2)s1`: the max activity was 8.29% [at 10 µM] (inactive). For `Cc1oc(-c2cccc(Cl)c2)nc1CSc1nc2c(c(=O)[nH]1)CN(Cc1ccc(F)cc1)CC2`, the max activity is 15.7% (inactive). Turning to `Cc1cccc(C)c1NC(=O)CN1CCC2(CC1)N=C(c1ccc(F)cc1)C(=O)N2`, the max activity was 10% [at 1.35 µM] (inactive). With `Cc1nc(OCC(=O)Nc2cccc(Cl)c2C)c2ccccc2n1`, the max activity was 33.5% [at 0.16 µM] (inactive). The figure for `COc1ccc(CNC(=O)CC2N=C3c4ccccc4N=C(SCc4cccc(F)c4)N3C2=O)cc1` (stereo not given) is 12.5% [at 1.35 µM] (inactive). The figure for `Cc1ccc(CSC2=Nc3ccccc3C3=NC(CC(=O)NCc4ccc(F)cc4)C(=O)N23)cc1` (stereo not given) is 13.6% [at 1.35 µM] (inactive); for `CCCCNC(=O)CC1N=C2c3ccccc3N=C(SCc3ccc(F)cc3)N2C1=O` (stereo not given) it is 8.45% [at 2.6 µM] (inactive); for `COc1ccc(CNC(=O)CC2N=C3c4ccccc4N=C(SCc4ccc(C)cc4C)N3C2=O)cc1` (stereo not given) it is -42% (inactive). The figure for `COc1ccc(CNC(=O)CC2N=C3c4ccccc4N=C(SCc4ccccc4F)N3C2=O)cc1` (stereo not given) is 17.8% [at 10 µM] (inactive). As for `COc1ccc(CNC(=O)CCC2N=C3c4ccccc4N=C(SCc4ccc(C)cc4)N3C2=O)cc1` (stereo not given), the max activity was 16.4% [at 1.35 µM] (inactive). With `CCOc1ccccc1-c1nc(CSc2nc3c(c(=O)[nH]2)CN(Cc2ccccc2)CC3)c(C)o1` the figure was 18.7% (inactive); with `O=C1CCc2cc(NC(=O)C3CCC3)ccc2N1`, -4.89% [at 0.68 µM] (inactive). The figure for `CCC(=O)N1CCC2(CC1)Nc1cc(F)ccc1-n1cccc12` is 8.79% [at 0.68 µM] (inactive); for `CC1CCCN(c2nc(-c3ccc(Cl)cc3)nc3ccccc23)C1` (stereo not given) it is -6.84% [at 2.6 µM] (inactive). With `COc1ccccc1-c1nc(C)c(-c2ccc(SCc3cccc(C)c3)nn2)s1`, the max activity is 12.4% [at 10 µM] (inactive).

As to `COCCCNC1=NCCNC12CCN(S(=O)(=O)c1ccc(C)c(C)c1)CC2`, the max activity is 15.1% [at 0.16 µM] (inactive). Regarding `Clc1ccccc1CSc1nc(NC2CCCCC2)c2ccccc2n1`, the max activity was 13.8% (inactive). With `Cc1ccc(-c2nc3c(s2)CN(C(=O)Nc2ccccc2C(F)(F)F)CC3)cc1` the figure was 101% [at 10 µM] (inactive); with `COc1ccc(-c2nc(Nc3cc(C)ccc3C)c3ccccc3n2)cc1`, 25.6% (inactive); with `CCCNC(=O)N1[C@H](C#N)[C@H](c2ccc(-c3ccccc3F)cc2)[C@H]1CO`, -14.6% (inactive). With `CCCNC(=O)N1[C@H](C#N)[C@@H](c2ccc(-c3ccccc3F)cc2)[C@H]1CO` the figure was -20.5% [at 0.6 µM] (inactive); with `CCc1nc(OCC(=O)Nc2cc(Cl)c(OC)cc2OC)c2ccccc2n1`, 17% [at 0.16 µM] (inactive). As to `COc1ccc(OC)c(NC(=O)N2CCc3nc(-c4ccc(C)cc4)sc3C2)c1`, the max activity was 13.3% (inactive). With `CN1C(=O)CCc2cc(NC(=O)c3ccco3)ccc21` the figure was 172% (inactive); with `COc1ccc(OC)c(NC(=O)N2CCc3nc(-c4ccccc4)sc3C2)c1`, 6.12% (inactive); with `CCC(C(=O)N1CCC[C@@H]1C(=O)NCCc1csc(-c2ccccc2)n1)c1ccccc1` (stereo not given in full), 13.1% [at 2.6 µM] (inactive).

Take `Cc1ccc(CN2CCCn3nc(C(=O)N4CCC(N5CCCCC5)CC4)cc3C2=O)cc1`: the max activity was -18.3% [at 5 µM] (inactive). The figure for `O=C(Nc1ccc(-c2nc(-c3ccccc3)co2)cc1)NC1CCCCC1` is 71.1% (inactive); for `O=C(Cn1cccc1-c1nc(-c2ccccc2)cs1)N1CCC(N2CCCCC2)CC1` it is 7.65% [at 10 µM] (inactive); for `Cc1ccc(-c2nc(Cn3nnc(-c4nc(-c5ccc(Br)cc5)no4)c3C)c(C)o2)cc1` it is 26.9% (inactive).

`Cc1cccc(-c2noc(-c3ccc(N4CCC(N5CCCCC5)CC4)nc3)n2)c1`: the max activity was 26.5% [at 10 µM] (inactive). The figure for `Fc1cccc(-c2noc(-c3ccc(N4CCC(N5CCCCC5)CC4)nc3)n2)c1` is 21.6% [at 5 µM] (inactive); for `Cc1ccc(Nc2ncnc3c2cnn3-c2ccc(Cl)cc2)cc1` it is 81.3% [at 10 µM] (inactive). With `O=C(Nc1ccc(Br)cc1)Nc1ccc(-c2nc(-c3ccccc3)co2)cc1` the figure was -11.6% (inactive); with `CCc1cc(C(=O)Nc2ccc(C)cc2-c2cc(C)[nH]n2)c2c(C)noc2n1`, 19.5% [at 10 µM] (inactive).

As to `O=C(NCCN1CCCC1)[C@H]1[C@H](CO)[C@H]2Cn3c(cccc3=O)[C@H]2N1Cc1ccccn1`, the max activity is 48.1% (inactive). In the case of `C=CCN1C(=O)COC2(CCN(Cc3ccc(C)s3)CC2)C1C` (stereo not given), the max activity was 27.2% (inactive). The figure for `COc1ccc(NC(=O)CN2CCC3(CC2)N=C(c2ccc(F)cc2)C(=O)N3)cc1OC` is -16.1% [at 10 µM] (inactive). As for `Cc1ccc2c(c1)cc(S(=O)(=O)c1ccccc1)c(=O)n2CC(=O)N1CCCCC1`, the max activity is -6.78% [at 0.68 µM] (inactive). For the molecule `Cc1ccc2c(c1)cc(S(=O)(=O)c1ccccc1)c(=O)n2CC(=O)N1CCCC1`, the max activity was -8.58% [at 5 µM] (inactive). The figure for `Clc1ccccc1-c1nc(NCCN2CCCc3ccccc32)c2ccccc2n1` is 37.1% (inactive).

For the molecule `CCCNC(=O)N1CCN(Cc2nc(-c3ccc(OCC)cc3)oc2C)CC1`, the max activity is 7.68% (inactive).

Take `Cc1ccc(NC(=O)N2CCN(Cc3nc(-c4ccc(C)cc4)oc3C)CC2)cc1`: the max activity was 13.6% [at 0.16 µM] (inactive).

As for `Cc1ccc(-c2nc(CN3CCN(C(=O)Nc4cccc(C)c4)CC3)c(C)o2)cc1`, the max activity is -23.6% (inactive).

For `Cc1ccc(-c2nc(CN3CCN(C(=O)NC(C)C)CC3)c(C)o2)cc1`, the max activity was -10.1% [at 0.35 µM] (inactive). The figure for `Cc1ccc(-c2nc(CN3CCN(C(=O)Nc4ccc(Cl)cc4)CC3)c(C)o2)cc1` is 22.8% [at 0.16 µM] (inactive); for `CCOC(=O)c1ccc(NC(=O)N2CCN(Cc3nc(-c4cccc(Cl)c4)oc3C)CC2)cc1` it is 13.5% [at 1.35 µM] (inactive).

For `CCc1ccc(NC(=O)N2CCN(Cc3nc(-c4ccc(C)cc4)oc3C)CC2)cc1`, the max activity is -17.1% [at 0.68 µM] (inactive). With `Cc1ccc(NC(=O)N2CCN(Cc3nc(-c4ccccc4C)oc3C)CC2)cc1` the figure was 9.16% [at 2.6 µM] (inactive); with `COC(=O)c1cccc(NC(=O)Nc2ccc(-c3nc(-c4ccc(C)cc4C)co3)cc2)c1`, 21.2% (inactive); with `Cc1ccc(-c2coc(-c3ccc(NC(=O)c4ccccc4)cc3)n2)c(C)c1`, 20.4% [at 10 µM] (inactive).

Consider `Cc1ccc(-c2coc(-c3ccc(NC(=O)Nc4ccc5c(c4)OCCO5)cc3)n2)c(C)c1`, for which the max activity was 48.2% (inactive). For the molecule `Cc1ccc(CNC(=O)C2(C)CCC(=O)N2CCc2c[nH]c3ccccc23)cc1` (stereo not given), the max activity was -12.5% [at 0.35 µM] (inactive). The figure for `O=C(Nc1ccc(-c2nc(-c3ccccc3)co2)cc1)Nc1ccccc1Br` is 65.8% [at 10 µM] (inactive). The figure for `Cc1ccc2c(c1C)-n1cccc1C1(CCN(C(=O)CC(C)C)CC1)N2` is 7.04% [at 0.68 µM] (inactive). With `O=C(Cc1ccccc1Cl)N1CCC2(CC1)Nc1ccccc1-n1cccc12` the figure was 15.3% [at 10 µM] (inactive); with `COc1ccc(S(=O)(=O)N2CCC[C@@H]2C(=O)NCCc2csc(C)n2)cc1Cl`, 8.05% [at 10 µM] (inactive). `CCOCCCNC(=O)c1ccc2ccc(N3CCN(CC4CC4)CC3)n2c1`: the max activity was 42.5% (inactive).

With `CCOc1cccc(-c2noc(-c3nnn(Cc4nc(-c5cccc(C)c5)oc4C)c3C)n2)c1`, the max activity is 8.84% (inactive).

With `CCOc1ccc(-c2nc(CN3CCN(C(=O)NCCc4ccccc4)CC3)c(C)o2)cc1`, the max activity was -9.01% [at 0.68 µM] (inactive). The figure for `COc1ccc(NC(=O)N2CCN(Cc3nc(-c4ccc(C)cc4)oc3C)CC2)cc1OC` is 9.7% (inactive). Regarding `Cc1ccccc1-c1nc(CN2CCN(C(=O)Nc3ccccc3)CC2)c(C)o1`, the max activity is -12.3% [at 2.6 µM] (inactive). With `CCOc1ccc(-c2nc(CN3CCN(C(=O)Nc4cccc(OC)c4)CC3)c(C)o2)cc1` the figure was 16.9% [at 0.35 µM] (inactive); with `O=C(Cc1ccc(Cl)cc1)Nc1ccc(-c2nc(-c3ccccc3)co2)cc1`, 17.2% [at 2.6 µM] (inactive); with `CCOC(=O)C(=O)Nc1ccc(-c2nc(-c3ccc(C)cc3C)co2)cc1`, 44.4% (inactive). The figure for `CC(C)c1ccc(C(=O)N=C(N)N)cc1S(C)(=O)=O` is 11.6% (inactive). With `CCOc1ccc(-c2nc3c(s2)CN(S(=O)(=O)c2cccc(C)c2)CC3)cc1` the figure was 29% (inactive); with `CCS(=O)(=O)N1CC(=O)N2[C@H](CO)[C@@H](c3ccc(-c4cccc(F)c4)cc3)[C@@H]2C1`, -8.63% (inactive); with `Cc1ccsc1C(=O)N1CCc2nc(-c3cnn(C)c3)nc(NC(C)C)c2C1`, -26.1% [at 0.16 µM] (inactive). For `COc1ccc(-c2nc3c(s2)CN(S(=O)(=O)c2cccc(F)c2)CC3)cc1`, the max activity is 9.88% (inactive). With `Cc1ccc(-c2coc(-c3ccc(NC(=O)Nc4ccccc4C)cc3)n2)c(C)c1`, the max activity was 21.8% [at 10 µM] (inactive). Take `Cc1ccc(OCC(=O)Nc2ccc(-c3nc(-c4ccc(C)cc4)co3)cc2)cc1`: the max activity is 20.2% (inactive).

For the molecule `COc1ccccc1-c1nc(Cn2c(=O)c3c(C)cc(C)nc3n(-c3ccccc3)c2=O)c(C)o1`, the max activity is 9.28% [at 2.6 µM] (inactive). Take `Cc1ccc2c(c1C)-n1cccc1C1(CCN(C(=O)COc3ccc(Cl)cc3)CC1)N2`: the max activity was -7.41% [at 1.35 µM] (inactive). The figure for `O=C(CCC1Nc2c3ccccc3nc(=S)n2C1=O)NCc1cccs1` (stereo not given) is 14.7% [at 5 µM] (inactive). As to `Cc1nc(OCC(=O)Nc2ccccc2C)c2ccccc2n1`, the max activity is 19.6% [at 0.68 µM] (inactive). With `CO[C@@H]1CCN(c2ncccn2)C[C@@H]1Cc1cccc(C)c1` the figure was 9.87% (inactive); with `COc1ccc(C[C@H]2CN(C(=O)c3ccnn3C)CC[C@H]2OC)cc1`, 30.4% (inactive). The figure for `O=S(=O)(c1cccc(C(F)(F)F)c1)N1CCC(N2CCOCC2)CC1` is 20.6% [at 0.16 µM] (inactive). The figure for `CN(C)C(=O)CN1CCOCC2(CCN(CC3CCOC3)CC2)C1` (stereo not given) is 23.8% (inactive); for `Cc1ccc(C)c(-c2coc(-c3ccc(NC(=O)NC4CCCC4)cc3)n2)c1` it is 6.74% (inactive); for `Cc1ccc2c(c1C)-n1cccc1C1(CCN(C(=O)CC3CCCCC3)CC1)N2` it is -13.7% [at 0.16 µM] (inactive). Turning to `CCC(CC)C(=O)N1CCC2(CC1)Nc1ccc(C)c(C)c1-n1cccc12`, the max activity was -6.76% [at 0.35 µM] (inactive). With `CCOc1ccc(S(=O)(=O)N2CCC[C@@H]2C(=O)NCCc2csc(C)n2)cc1` the figure was -13.1% (inactive).
